Assay results: PubChem BioAssay (Tox21)
Several values for one entry are separate records, joined by “and”; a condition that tells them apart may be missing. Identical values can stand only once. Records with an inconclusive call do not appear. A call without a number means that no potency is given here. A structure can be active in one record and inactive in another. Activity calls are given as the source filed them. Unless noted, the call rests on the fitted dose curve.

Legend:
[1] = Nuclear factor erythroid 2-related factor 2/antioxidant responsive element (Nrf2/ARE) small molecule agonists: qHTS cell viability counter screen in human keratinocytes (AID 1919968; active means well fitted curve in the direction sought with a large enough effect in the repeat runs; an effect the other way counts as inactive or inconclusive; further: nearly all actives have a fitted effect of over 55% in size; further: potency means the concentration at half of the fitted maximal effect)
Outline: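 KeratinoSens HaCaT cells, 1,500/well, preincubated 5 h, then exposed to compounds in DMSO for 23 h at 37 C/5% CO2. Viability read as CellTiter-Fluor fluorescence after 1 h, in the same wells as the ARE-luciferase read.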

[2] = target: Gonadotropin-releasing hormone receptor (Homo sapiens) (UniProt P30968); test: Human gonadotropin-releasing hormone receptor (GnRHR) small molecule agonists, calcium flux assay in GnRHR-HEK293 cells (AID 1920063); further: nearly all actives have a fitted effect of over 35% in size; further: potency means the concentration at half of the fitted maximal effect
Outline: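 HEK293 cells stably expressing human GnRHR were dye-loaded for 1 h at 37 C. Compound was added in agonist mode and fluorescence (Ex/Em 480/540) recorded kinetically for 3 min. Fifteen concentrations, triplicates.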

[3] = G protein-coupled receptor (GPCR) small molecule agonists, calcium flux assay: HEK293 wild type cell line counter screen (AID 1920065); further: potency means the concentration at half of the fitted maximal effect
Outline: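 Wild-type HEK293 cells plated 18 h, loaded with calcium dye 1 h at 37 C, then compounds added in agonist mode (ATP as positive control). Kinetic fluorescence Ex/Em 480/540 recorded 3 min at 1 sec intervals; 15 concentrations, triplicate.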

[4] = p53 small molecule agonists, cell-based qHTS assay with human liver microsomes (AID 1963577)
Outline: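 p53RE-bla cells, 4,000/well, compound added after 5 h, with human liver microsomes 0.5 mg/mL and NADPH 0.5 mg/mL final; 16 h at 37 C, then LiveBLAzer 2 h RT, fluorescence.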

[5] = p53 small molecule agonists, cell-based qHTS assay with rat liver microsomes (AID 1963578)
Outline: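 p53RE-bla cells, 4,000/well, pre-incubated 5 h, then given compounds plus rat liver microsomes (0.5 mg/mL final) and NADPH (0.5 mg/mL final). Incubation 16 h at 37 C; beta-lactamase reporter read by LiveBLAzer fluorescence after 2 h at room temperature.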

[6] = p53 small molecule agonists, cell-based qHTS assay with human liver microsomes: qHTS cell viability counter screen (AID 1963579); further: nearly all actives have a fitted effect of over 45% in size; further: potency means the concentration at half of the fitted maximal effect
Outline: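 p53RE-bla cells, 4,000/well, dosed 5 hours after plating, with human liver microsomes (0.5 mg/mL final) plus NADPH (0.5 mg/mL final), 16 hours at 37 C. Viability read as CellTiter-Glo luminescence after 30 min at room temperature.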

[7] = p53 small molecule agonists, cell-based qHTS assay: qHTS cell viability counter screen (AID 1963581); further: nearly all actives have a fitted effect of over 45% in size; further: potency means the concentration at half of the fitted maximal effect
Outline: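 p53RE-bla HCT-116 cells, compounds added 5 h after plating and incubated 16 h at 37 C. Cytotoxicity measured in the same wells as intracellular ATP by CellTiter-Glo luminescence after 30 min at room temperature.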

[8] = target: 5-hydroxytryptamine receptor 2A (Homo sapiens) (UniProt P28223); test: 5-hydroxytryptamine receptor 2A (HTR2A) small molecule agonists, cell-based qHTS assay (AID 1963587); further: nearly all actives have a fitted effect of over 30% in size; further: potency means the concentration at half of the fitted maximal effect
Outline: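 Kinetic calcium-flux fluorescence (2 min, 1 sec intervals) after compound addition in agonist mode. HTR2A-CHO cells were cultured 18 h, then dye-loaded 1 h at 37 C.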

[9] = target: Muscarinic acetylcholine receptor M1 (Homo sapiens) (UniProt P11229); test: Cholinergic receptor muscarinic 1 (CHRM1) small molecule antagonists, cell-based qHTS assay (AID 1963588); further: nearly all actives have a fitted effect of over 40% in size; further: potency means the concentration at half of the fitted maximal effect
Outline: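 CHRM1-CHO calcium-flux assay, antagonist mode. Cells were seeded 18 h, dye-loaded 1 h at 37 C and given compound for 5 min at RT, then acetylcholine was added at 50nM. FDSS fluorescence was read 3 min; 15 concentrations, three runs.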

[10] = cAMP Responsive Elements (CRE) small molecule agonists, cell-based qHTS assay (AID 1963590)
Outline: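 CRE-bla HEK 293T cells, 2,000/well in DMEM with 10% dialyzed FBS and 25 mM HEPES, pre-incubated 18 h at 37 C, then exposed to compound 3 h at 37 C. Beta-lactamase reporter read with LiveBLAzer B/G FRET substrate after 2 h at room temperature.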

[11] = target: Beta-2 adrenergic receptor (Homo sapiens) (UniProt P07550); test: Adrenergic beta2 receptor (ADRB2) small molecule antagonists, cell-based qHTS assay (AID 1963592); further: nearly all actives have a fitted effect of over 50% in size; further: potency means the concentration at half of the fitted maximal effect
Outline: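 Cells (CHO, stable ADRB2 overexpression) incubated 18-20hr at 37C; compounds added from DMSO; agonist mix (1nM isoproterenol, 100uM IBMX, 25uM Ro-20-1724) added; 0.5hr RT; d2-cAMP and anti-cAMP-cryptate added; 1hr RT; 665/615 nm read.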

[12] = target: Beta-2 adrenergic receptor (Homo sapiens) (UniProt P07550); test: Adrenergic beta2 receptor (ADRB2) small molecule agonists, cell-based qHTS assay (AID 1963593); further: potency means the concentration at half of the fitted maximal effect;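 on activation: CHO cells stably overexpressing human ADRB2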
Outline: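 CHO cells stably over-expressing ADRB2 were plated overnight at 37C, then dosed with compounds plus a stimulation mix containing 100uM IBMX and 25uM Ro-20-1724 for 0.5hr at room temperature. cAMP was measured by HTRF competition, 1hr.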

[13] = target: D(2) dopamine receptor (Homo sapiens) (UniProt P14416); test: Dopamine D2 receptor (DRD2) small molecule agonists, cell-based qHTS assay (AID 1963594); further: nearly all actives have a fitted effect of over 35% in size
Outline: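 cAMP accumulation in DRD2-HEK293 cells measured by HTRF after 1 h detection; compounds added 10 min before NKH477 (200nM […]) forskolin-analogue stimulation, 30 min at room temperature, with Ro20-1724 present at 0.1 mM final.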

[14] = target: D(2) dopamine receptor (Homo sapiens) (UniProt P14416); test: Dopamine D2 receptor (DRD2) small molecule antagonists, cell-based qHTS assay (AID 1963595; active means well fitted inhibition curve with a large enough effect in the signal ratio in the repeat runs, with a control signal flat; the % refers to the signal ratio; further: potency means the concentration at half of the fitted maximal effect)
Outline: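 Cells were plated and grown for 24 h at 37 °C. Ro20-1724 (0.1 mM final) went in first, then compound for 10 min. NKH477 (200 nM) with quinpirole (12 nM) followed for 30 min at RT, then HTRF detection reagents for 1 h.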

[15] = target: KiSS-1 receptor (Homo sapiens) (UniProt Q969F8); test: Human kisspeptin (KISS1R) small molecule agonists, calcium flux assay in KISS1R-HEK293 cells (AID 1920064; active means well fitted curve in the direction sought with a large enough effect in the repeat runs; an effect the other way counts as inactive or inconclusive; further: potency means the concentration at half of the fitted maximal effect)
Outline: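 HEK293 cells stably expressing human KISS1R were loaded with calcium dye for 1 h at 37 C, then given compound; fluorescence (Ex/Em 480/540) was read kinetically for 3 min. Fifteen concentrations, triplicate.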

[16] = p53 small molecule agonists, cell-based qHTS assay with rat liver microsomes: qHTS cell viability counter screen (AID 1963580); further: nearly all actives have a fitted effect of over 45% in size; further: potency means the concentration at half of the fitted maximal effect
Outline: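 HCT-116 p53RE-bla, 4,000 cells/well, 5 h pre-incubation; cpd + rat liver microsomes 0.5 mg/mL + NADPH 0.5 mg/mL (final); 16 h, 37 C; CellTiter-Glo, 30 min RT; luminescence.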

[17] = p53 small molecule agonists, cell-based qHTS assay (AID 1963582; active means well fitted activation curve with a large enough effect in the signal ratio in the repeat runs, not every such curve was filed as active; the % refers to the signal ratio)
Outline: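 p53RE-bla reporter cells, compounds added in DMSO after 5 h plating, incubated 16 h at 37 C. Beta-lactamase read via 2 h room-temperature LiveBLAzer B/G FRET substrate, fluorescence intensity.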

[18] = target: 5-hydroxytryptamine receptor 2A (Homo sapiens) (UniProt P28223); test: 5-hydroxytryptamine receptor 2A (HTR2A) small molecule antagonists, cell-based qHTS assay (AID 1963586); further: nearly all actives have a fitted effect of over 45% in size; further: potency means the concentration at half of the fitted maximal effect
Outline: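 Antagonist-mode intracellular calcium assay: DOI (4 nM) added after 5 min compound pre-incubation at room temperature to dye-loaded HTR2A-CHO cells. Fluorescence followed for 3 min, sampled every second.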

[19] = target: Muscarinic acetylcholine receptor M1 (Homo sapiens) (UniProt P11229); test: Cholinergic receptor muscarinic 1 (CHRM1) small molecule agonists, cell-based qHTS assay (AID 1963589); further: nearly all actives have a fitted effect of over 35% in size; further: potency means the concentration at half of the fitted maximal effect
Outline: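 CHO cells stably expressing human CHRM1 were loaded with calcium dye for 1 h at 37 C, then compound was added in agonist mode. Intracellular calcium fluorescence was followed kinetically at 1 s intervals. Fifteen concentrations were tested in three independent runs.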

[20] = cAMP Responsive Elements (CRE) small molecule antagonists, cell-based qHTS assay (AID 1963591; active means well fitted inhibition curve with a large enough effect in the signal ratio in the repeat runs, not every such curve was filed as active; the % refers to the signal ratio)
Outline: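 CRE-bla HEK293T cells plated 18 h, then given compound plus NKH477 at 0.25 uM final for 3 h at 37C. Beta-lactamase reporter read with LiveBLAzer B/G FRET substrate after 2 h at room temperature.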

Sequence of Beta-2 adrenergic receptor (Homo sapiens) (P07550 whole entry, looked up): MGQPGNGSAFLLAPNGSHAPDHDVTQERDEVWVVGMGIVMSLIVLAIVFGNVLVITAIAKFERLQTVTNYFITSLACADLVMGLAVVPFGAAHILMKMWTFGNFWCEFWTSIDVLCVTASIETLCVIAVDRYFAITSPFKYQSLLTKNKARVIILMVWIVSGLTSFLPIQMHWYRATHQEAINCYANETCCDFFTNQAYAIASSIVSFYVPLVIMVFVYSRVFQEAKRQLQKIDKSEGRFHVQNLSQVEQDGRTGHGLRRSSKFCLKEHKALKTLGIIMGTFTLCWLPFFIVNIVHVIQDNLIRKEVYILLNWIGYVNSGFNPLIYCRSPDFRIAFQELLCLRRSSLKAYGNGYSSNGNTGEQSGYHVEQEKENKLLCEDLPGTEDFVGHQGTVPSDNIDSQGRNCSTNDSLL
Sequence of D(2) dopamine receptor (Homo sapiens) (P14416 whole entry, looked up): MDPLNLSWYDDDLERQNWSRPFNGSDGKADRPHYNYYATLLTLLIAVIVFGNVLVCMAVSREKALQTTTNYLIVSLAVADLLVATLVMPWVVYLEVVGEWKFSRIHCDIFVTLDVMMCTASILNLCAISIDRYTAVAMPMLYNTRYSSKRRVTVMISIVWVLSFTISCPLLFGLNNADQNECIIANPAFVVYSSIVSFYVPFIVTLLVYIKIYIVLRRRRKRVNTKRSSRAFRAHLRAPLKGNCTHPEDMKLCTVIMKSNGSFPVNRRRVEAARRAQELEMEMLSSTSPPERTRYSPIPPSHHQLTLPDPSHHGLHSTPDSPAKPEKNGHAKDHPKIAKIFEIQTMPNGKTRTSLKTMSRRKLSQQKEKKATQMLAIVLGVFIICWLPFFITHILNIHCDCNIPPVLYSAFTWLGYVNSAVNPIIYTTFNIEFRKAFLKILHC
Sequence of Muscarinic acetylcholine receptor M1 (Homo sapiens) (P11229 whole entry, looked up): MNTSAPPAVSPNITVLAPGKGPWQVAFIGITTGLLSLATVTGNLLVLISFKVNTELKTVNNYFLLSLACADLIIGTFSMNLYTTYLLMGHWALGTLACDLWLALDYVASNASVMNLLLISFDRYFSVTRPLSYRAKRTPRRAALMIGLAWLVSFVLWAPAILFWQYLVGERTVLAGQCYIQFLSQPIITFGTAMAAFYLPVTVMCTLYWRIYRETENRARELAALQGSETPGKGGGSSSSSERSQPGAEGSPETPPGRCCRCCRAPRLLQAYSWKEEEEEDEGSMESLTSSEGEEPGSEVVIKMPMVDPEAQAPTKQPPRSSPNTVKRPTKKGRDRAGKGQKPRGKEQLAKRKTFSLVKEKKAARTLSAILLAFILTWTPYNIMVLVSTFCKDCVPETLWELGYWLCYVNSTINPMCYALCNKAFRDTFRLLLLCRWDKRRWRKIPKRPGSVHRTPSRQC
Sequence of KiSS-1 receptor (Homo sapiens) (Q969F8 whole entry, looked up): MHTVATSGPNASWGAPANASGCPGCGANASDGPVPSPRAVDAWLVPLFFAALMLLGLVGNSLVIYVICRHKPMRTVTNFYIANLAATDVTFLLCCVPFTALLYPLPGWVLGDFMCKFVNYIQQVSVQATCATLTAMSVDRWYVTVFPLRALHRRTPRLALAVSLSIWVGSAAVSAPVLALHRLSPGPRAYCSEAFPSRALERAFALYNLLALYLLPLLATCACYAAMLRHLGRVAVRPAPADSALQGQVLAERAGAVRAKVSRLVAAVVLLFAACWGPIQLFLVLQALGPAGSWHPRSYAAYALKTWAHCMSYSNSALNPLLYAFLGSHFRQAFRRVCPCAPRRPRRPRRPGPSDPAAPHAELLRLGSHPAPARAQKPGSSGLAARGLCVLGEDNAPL
Sequence of Gonadotropin-releasing hormone receptor (Homo sapiens) (P30968 whole entry, looked up): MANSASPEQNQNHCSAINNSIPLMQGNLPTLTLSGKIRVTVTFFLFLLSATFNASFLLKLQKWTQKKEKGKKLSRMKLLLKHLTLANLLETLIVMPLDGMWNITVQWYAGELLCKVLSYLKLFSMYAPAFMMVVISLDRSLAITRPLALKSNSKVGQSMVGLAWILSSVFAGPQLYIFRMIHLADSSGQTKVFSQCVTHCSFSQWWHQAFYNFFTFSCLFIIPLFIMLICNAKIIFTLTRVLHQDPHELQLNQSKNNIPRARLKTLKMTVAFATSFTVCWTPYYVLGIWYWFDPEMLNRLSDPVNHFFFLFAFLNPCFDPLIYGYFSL
Sequence of 5-hydroxytryptamine receptor 2A (Homo sapiens) (P28223 whole entry, looked up): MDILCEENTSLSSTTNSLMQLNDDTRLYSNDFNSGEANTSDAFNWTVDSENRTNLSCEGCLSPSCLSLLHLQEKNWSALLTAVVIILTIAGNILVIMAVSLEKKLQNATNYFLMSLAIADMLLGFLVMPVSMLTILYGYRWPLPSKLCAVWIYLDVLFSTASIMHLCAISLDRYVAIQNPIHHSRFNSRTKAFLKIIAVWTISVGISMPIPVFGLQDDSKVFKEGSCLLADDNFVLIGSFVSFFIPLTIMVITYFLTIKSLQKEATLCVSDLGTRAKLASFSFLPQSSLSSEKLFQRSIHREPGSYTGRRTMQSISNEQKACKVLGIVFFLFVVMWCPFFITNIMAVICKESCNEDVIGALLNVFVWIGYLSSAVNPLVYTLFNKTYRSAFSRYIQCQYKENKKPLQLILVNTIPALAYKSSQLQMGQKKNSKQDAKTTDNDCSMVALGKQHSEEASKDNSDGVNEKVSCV

Row | SMILES | Potency [1] | Potency [2] | Potency [3] | Potency [4] | Potency [5] | Potency [6] | Potency [7] | Potency [8] | Potency [9] | Potency [10] | Potency [11] | Potency [12] | Potency [13] | Potency [14] | Potency [15] | Potency [16] | Potency [17] | Potency [18] | Potency [19] | Potency [20]
1 | O=C1c2ccccc2C(=O)N1SC(Cl)(Cl)Cl | 24 µM (active) | 38.9 µM (active) | inactive | inactive | inactive | inactive | inactive | 54.2 µM (active) and 43.6 µM (active) | inactive | inactive | inactive | 21.7 µM (active) | inactive | inactive |  |  |  |  |  | 
2 | COC(=O)c1sccc1S(=O)(=O)NC(=O)Nc1nc(C)nc(OC)n1 | inactive |  | inactive | inactive | inactive | inactive | inactive | inactive | inactive | inactive | inactive | inactive | inactive |  | inactive | inactive | inactive | inactive | inactive | inactive
3 | COC(=O)Nc1cccc(OC(=O)Nc2cccc(C)c2)c1 | inactive | inactive | inactive | inactive | inactive | inactive |  | inactive | inactive | inactive | inactive | inactive |  | inactive |  | inactive | inactive | inactive | inactive | inactive
4 | N#Cc1ccccc1N | inactive |  | inactive | inactive | inactive | inactive | inactive | inactive | inactive | inactive | inactive | inactive | inactive | inactive | inactive | inactive | inactive | inactive | inactive | inactive
5 | Nc1cc(Cl)cc(Cl)c1 | inactive |  | inactive | inactive | inactive | inactive | inactive | inactive | inactive | inactive | inactive |  | inactive | inactive | inactive | inactive | inactive | inactive | inactive | inactive
6 | C=CCO | inactive |  | inactive | inactive | inactive | inactive | inactive |  |  | inactive | inactive and 61.1 µM (active) |  |  | inactive | inactive | inactive | inactive |  |  | inactive
7 | C[N+]1(C)CCCCC1 | inactive |  | inactive | inactive | inactive | inactive | inactive | inactive | inactive | inactive | inactive | inactive | inactive | inactive | inactive | inactive | inactive | inactive | inactive | inactive
8 | OC[P+](CO)(CO)CO | inactive |  | inactive | inactive | inactive | inactive | inactive | inactive | inactive | inactive | inactive |  | inactive | inactive | inactive | inactive | inactive | inactive | inactive | inactive
9 | CCC[CH2][Sn]([Cl])([CH2]CCC)[CH2]CCC | 244 nM (active) and 486 nM (active) |  | 34.7 µM (active) | inactive | inactive | 6.48 µM (active) and 5.76 µM (active) | 1.29 µM (active) and inactive | 11 µM (active) and 34.7 µM (active) | 16.8 µM (active) |  | 1.09 µM (active) and 1.37 µM (active) |  |  | 15.4 µM (active) and 19.3 µM (active) | 43.6 µM (active) | 4.09 µM (active) and 4.08 µM (active) |  | 18.8 µM (active) | 21.9 µM (active) and 38.9 µM (active) | 
10 | N#CCC#N | inactive |  | inactive | inactive | inactive | inactive |  | inactive | inactive | inactive | inactive | inactive | inactive | inactive | inactive | inactive | inactive | inactive | inactive | inactive
11 | O=C(NCO)NCO | inactive |  | inactive | inactive | inactive | inactive | inactive | inactive | inactive | inactive | inactive | inactive | inactive | inactive | inactive | inactive | inactive | inactive | inactive | inactive
12 | COCC(=O)N(c1c(C)cccc1C)N1CCOC1=O | inactive |  | inactive | inactive | inactive | inactive | inactive | inactive | inactive | inactive | inactive |  | inactive | inactive | inactive | inactive | inactive | inactive | inactive | inactive
13 | O=C(O)C1C(C(=O)O)C2(Cl)C(Cl)=C(Cl)C1(Cl)C2(Cl)Cl (centres undefined) | inactive |  | inactive | inactive | inactive | inactive | inactive | inactive | inactive | inactive | inactive | inactive | inactive | inactive | inactive | inactive | inactive | inactive | inactive | inactive
14 | O=C(NCc1cccnc1)Nc1ccc([N+](=O)[O-])cc1 | inactive |  | inactive | inactive | inactive | inactive | inactive | inactive | inactive | inactive | inactive |  | inactive | inactive | inactive | inactive | inactive | 3.75 µM (active) | inactive | inactive
15 | Cc1cc(O)ccc1Cl | inactive |  | inactive | inactive | inactive | inactive | inactive | inactive |  | inactive | inactive | inactive |  | inactive | inactive | inactive | inactive | inactive | inactive | inactive
